In PubChem BioAssay AID504697 (The Scripps Research Institute Molecular Screening Center, 2011) one finds EC50 data, which are given here for 14 compounds.

Values without a mark were called inactive. Active and inactive are the calls of the source.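 Rule for the calls: active = EC50 at or below 10 µM; inactive = EC50 above 10 µM.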 Some results are limits rather than exact numbers.

The test can be described thus: compound autofluorescence in calcium buffer – biochemical, fluorescence, no RTF in test wells, artefact control for cardiac thin filament activator project, dose response (AID 504697).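 Note: emission near 535 nm under roughly 485 nm excitation as for IANBD.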 The note with it: artifact counterscreen. In general terms: The purpose of a counterscreen is to sort out artefacts and off-target activity.
For `COc1ccc(OC)c(-n2c(O)c(C=NCCN3CCNCC3)c(=O)[nH]c2=S)c1`, the EC50 was above 71.5 µM. The same measure for `C/C(=N\N1CCCCC1c1cccnc1)c1c(O)n(C2CCCCC2)c(=S)[nH]c1=O` (centres undefined): 39.3 µM; for `O=c1[nH]c(=O)n(Cc2ccc(F)cc2)c(O)c1/C=N/Nc1ccccc1`: above 71.5 µM; for `CC(=O)OCC[N+](C)(C)C`: > 71.4 µM [compound-only fluorescence in RTF assay buffer with Ca2+ (no RTF in test wells)]. `C=CCN1C(=O)/C(=C/c2ccc(N3CCOCC3)o2)C(=O)NC1=S`: the EC50 was 14 µM.

On to `Cc1ccc(-n2c(O)c(/C=C/C=Nc3ccccc3)c(=O)[nH]c2=O)cc1`, for which the EC50 was 10.6 µM. The same measure for `O=C(CN1CCN(c2ccccc2F)CC1)Nc1cccnc1Cl`: above 71.5 µM; for `CN1C(=O)/C(=C/c2ccc(N3CCCCCC3)o2)C(=O)NC1=S`: 5 µM (active). As to `CNS(=O)(=O)c1ccc(N=Cc2c(O)n(-c3ccccc3)c(=O)[nH]c2=O)cc1`, the EC50 was above 71.5 µM. As for `CCC1(C)OC(c2ccccc2)=C/C(=C/C=C2C(=O)NC(=O)NC2=O)O1` (centres undefined), the EC50 was 2.73 µM (active).

As to `O=[N+]([O-])c1ccc(N2CCCCCC2)c2nonc12`, the EC50 was 1.17 µM (active). Turning to `Cc1cc(N2CCCC2)ccc1C=C(C#N)C#N`, the EC50 was 14.4 µM. Take `Cc1cc(Cl)nc(N)n1`: the EC50 was above 71.4 µM. As for `O=[N+]([O-])c1ccc(N2CCCC2)c2ncccc12`, the figure is 23.5 µM.

As usually defined, the EC50 is the concentration that produces a half-maximal response.
